Results reported in PubChem BioAssay (EPA / NIEHS).
Inconclusive results are not listed. Active and inactive are the calls of the source. The calls were made as follows, unless noted: active = hit-call score of the fitted dose curve at least 0.9, where 1 is the maximum; inactive = score below 0.9.

The molecules below were run on SRY-box transcription factor 2 (SOX2) Protein Expression, Deisenroth Lab, SOX2 (gene 6657) (assay: CCTE_Deisenroth_DEVTOX-GLR_Endo_SOX2: CCTE's DevTox GLR-Endo Assay Evaluation of SRY-box transcription factor 2 (SOX2) Protein Expression, Deisenroth Lab (AID 2284412; active = hit-call score of the fitted dose curve at least 0.9, where 1 is the maximum)).
How it was run: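 Endpoint is percent SOX2-positive cells (SOX2+ count/total cells) minus 0.2% DMSO control, from high-content imaging of fixed, nuclear-stained RUES2-GLR cells. Dosing twice at 24 h intervals over 48 h differentiation, 1 nM–200 uM in 10 points.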

Compound | AC50
COc1cc2c(Nc3ccc(Br)cc3F)ncnc2cc1OCC1CCN(C)CC1 | 8.62 µM (active)
Cc1nc(Nc2ncc(C(=O)Nc3c(C)cccc3Cl)s2)cc(N2CCN(CCO)CC2)n1 | 3.15 µM (active)
O=C1Cc2cc(CCN3CCN(c4nsc5ccccc45)CC3)c(Cl)cc2N1 | 6.29 µM (active)
CNC(=O)c1cc(Oc2ccc(NC(=O)Nc3ccc(Cl)c(C(F)(F)F)c3)cc2)ccn1 | 1.45 µM (active)
Cc1nc2sccn2c(=O)c1CCN1CCC(=C(c2ccc(F)cc2)c2ccc(F)cc2)CC1 | 20.4 µM (active)

The molecules below were run on SRY-box transcription factor 17 (SOX17) Protein Expression, Deisenroth Lab, SOX17 (gene 64321) (assay: CCTE_Deisenroth_DEVTOX-GLR_Endo_SOX17: CCTE's DevTox GLR-Endo Assay Evaluation of SRY-box transcription factor 17 (SOX17) Protein Expression, Deisenroth Lab (AID 2284413)).
How it was run: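 RUES2-GLR human pluripotent cells were seeded 24 h, then differentiated toward endoderm for 48 h with two chemical exposures 24 h apart (10-point series, 1 nM - 200 uM). Nuclei-stained fixed cells were imaged; endpoint is percent change in SOX17+ cells versus 0.2% DMSO.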

Compound | AC50
COc1cc2c(Nc3ccc(Br)cc3F)ncnc2cc1OCC1CCN(C)CC1 | 4.83 µM (active)
Cc1nc(Nc2ncc(C(=O)Nc3c(C)cccc3Cl)s2)cc(N2CCN(CCO)CC2)n1 | 0.633 µM (active)
O=C1Cc2cc(CCN3CCN(c4nsc5ccccc45)CC3)c(Cl)cc2N1 | 3.99 µM (active)
CNC(=O)c1cc(Oc2ccc(NC(=O)Nc3ccc(Cl)c(C(F)(F)F)c3)cc2)ccn1 | 0.604 µM (active)
Cc1nc2sccn2c(=O)c1CCN1CCC(=C(c2ccc(F)cc2)c2ccc(F)cc2)CC1 | 11 µM (active)

Each molecule was assayed on Brachyury (BRA) Protein Expression, TBXT (gene 6862) (assay: CCTE_Deisenroth_DEVTOX-GLR_Endo_BRA: CCTE's DevTox GLR-Endo Assay Evaluation of Brachyury (BRA) Protein Expression, Deisenroth Lab (AID 2284417)).
How it was run: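 Read-out: BRA+ cell count divided by total cell count by high-content imaging (5 fields per well), expressed relative to 0.2% DMSO solvent control. RUES2-GLR cells dosed twice over a 48 h differentiation; concentrations 1 nM - 200 uM.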

Compound | AC50
COc1cc2c(Nc3ccc(Br)cc3F)ncnc2cc1OCC1CCN(C)CC1 | 6.72 µM (active)
Cc1nc(Nc2ncc(C(=O)Nc3c(C)cccc3Cl)s2)cc(N2CCN(CCO)CC2)n1 | 21.7 µM (active)
O=C1Cc2cc(CCN3CCN(c4nsc5ccccc45)CC3)c(Cl)cc2N1 | 4.78 µM (active)
CNC(=O)c1cc(Oc2ccc(NC(=O)Nc3ccc(Cl)c(C(F)(F)F)c3)cc2)ccn1 | 4.31 µM (active)
Cc1nc2sccn2c(=O)c1CCN1CCC(=C(c2ccc(F)cc2)c2ccc(F)cc2)CC1 | 17.7 µM (active)

What follows are molecules tested on SRY-box transcription factor 17 (SOX17) Protein Expression, Deisenroth Lab, SOX17 (gene 64321) (assay: CCTE_Deisenroth_DEVTOX-GLR_Pluri_SOX17: CCTE's DevTox GLR-Pluri Assay Evaluation of SRY-box transcription factor 17 (SOX17) Protein Expression, Deisenroth Lab (AID 2284427; active = hit-call score of the fitted dose curve at least 0.9, where 1 is the maximum)).
How it was run: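 RUES2-GLR pluripotent cells were induced toward endoderm over 48 h and received two compound doses 24 h apart, in a 10-point series from 1 nM to 200 uM. The percentage of SOX17+ cells among total cells was measured by high-content imaging and reported minus the 0.2% DMSO control.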

Compound | AC50 | outcome
Cc1nc(Nc2ncc(C(=O)Nc3c(C)cccc3Cl)s2)cc(N2CCN(CCO)CC2)n1 | 0.017 µM (active) | –
O=C1Cc2cc(CCN3CCN(c4nsc5ccccc45)CC3)c(Cl)cc2N1 | – | inactive
CNC(=O)c1cc(Oc2ccc(NC(=O)Nc3ccc(Cl)c(C(F)(F)F)c3)cc2)ccn1 | 20.9 µM (active) | –
Cc1nc2sccn2c(=O)c1CCN1CCC(=C(c2ccc(F)cc2)c2ccc(F)cc2)CC1 | – | inactive
